# Measurements reported in PubChem BioAssay (NCATS).
# Values joined by “and” are separate entries in the source; they are usually repeats but may differ in a detail not shown here. Identical values can stand only once. Inconclusive results are not listed. More than one record can exist for a structure, and the calls need not agree. Active and inactive are the calls of the source. Unless noted, the call rests on the fitted dose curve; in most records, active means well fitted curve in the direction sought with a large enough effect; inconclusive means small, poorly fitted or top-dose-only effect, or another doubt; inactive means no such curve, though single readings can be large; an effect the other way counts as inactive or inconclusive.
# How the values were obtained:
# [1] = AP1 Signaling Pathway (AID 357; active means well fitted curve in either direction with a large enough effect, not every such curve was filed as active;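 further: ME-180 reporter cells stimulated with EGF at its EC50 level; on the % scale 0 is the no-effect control and ±100 the full control effect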); conditions: ME-180 AP-1-bla reporter, EGF-induced, beta-lactamase ratio, 5 h; at 17.2 µM (top of the series)
# How it was run: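 Cells are seeded overnight, exposed to compound titrations and an EC50 level of EGF for 5 hours at 37 °C, then loaded with CCF4 dye for 2.5 hours. Beta-lactamase activity under the AP-1 element is read as a blue/green ratio.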
# [2] = target: Cytochrome P450 1A2 (Homo sapiens) (UniProt P05177); assay: p450-cyp1a2 (AID 410; calls by dose curve; further: potency means the concentration at half of the fitted maximal effect)
# Sequence of Cytochrome P450 1A2 (Homo sapiens) (P05177 whole entry, looked up): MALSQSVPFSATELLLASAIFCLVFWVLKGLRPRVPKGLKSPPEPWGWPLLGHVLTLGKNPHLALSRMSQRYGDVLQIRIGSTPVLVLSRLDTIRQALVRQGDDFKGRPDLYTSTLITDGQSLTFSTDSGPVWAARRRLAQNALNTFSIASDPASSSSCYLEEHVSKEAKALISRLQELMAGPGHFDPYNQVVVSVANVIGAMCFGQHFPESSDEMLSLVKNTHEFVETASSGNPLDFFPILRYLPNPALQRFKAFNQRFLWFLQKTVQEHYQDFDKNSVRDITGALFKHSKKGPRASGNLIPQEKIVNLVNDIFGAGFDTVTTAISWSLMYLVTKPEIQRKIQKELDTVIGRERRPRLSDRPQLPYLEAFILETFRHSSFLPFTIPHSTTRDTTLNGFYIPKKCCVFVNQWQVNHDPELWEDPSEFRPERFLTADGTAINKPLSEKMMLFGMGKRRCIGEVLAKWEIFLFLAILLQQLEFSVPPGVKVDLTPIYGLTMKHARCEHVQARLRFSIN
# How it was run: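 Luminescent readout of luciferin formed from Luciferin-ME by human CYP1A2; data normalized against complete inhibition by 57 uM furafylline. Enzyme 20nM, substrate 100uM at Km, 100mM KPO4 buffer, 60 min reaction at room temperature.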
# [3] = Stat Signaling Pathway (AID 446; active means well fitted curve in either direction with a large enough effect, not every such curve was filed as active;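 further: ME-180 cervical cancer cells given 40 pM IL-6 alongside compound; SIE-controlled beta-lactamase reporter measured as 460/530 nm FRET emission ratio; on the % scale 0 is the no-effect control and ±100 the full control effect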); conditions: ME-180 SIE beta-lactamase reporter, IL-6 stimulated, 5 h; at 17.2 µM (top of the series)
# How it was run: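 Screening format detects activators and inhibitors alike: ME-180 SIE-bla cells stimulated at 40 pM IL-6 for 5 hrs with compound, then dual-emission beta-lactamase read at 405 nm excitation.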
# [4] = target: Glucocorticoid receptor (Homo sapiens) (UniProt P04150); assay: GR-GFP Redistribution (AID 450;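 active means compounds whose dose series gives a full or clear partial fitted curve of increased nuclear translocation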; further: potency means the concentration at half of the fitted maximal effect); conditions: U2OS GR-GFP nuclear translocation, laser cytometry, 2 h
# Sequence of Glucocorticoid receptor (Homo sapiens) (P04150 whole entry, looked up, the tested form may be a part): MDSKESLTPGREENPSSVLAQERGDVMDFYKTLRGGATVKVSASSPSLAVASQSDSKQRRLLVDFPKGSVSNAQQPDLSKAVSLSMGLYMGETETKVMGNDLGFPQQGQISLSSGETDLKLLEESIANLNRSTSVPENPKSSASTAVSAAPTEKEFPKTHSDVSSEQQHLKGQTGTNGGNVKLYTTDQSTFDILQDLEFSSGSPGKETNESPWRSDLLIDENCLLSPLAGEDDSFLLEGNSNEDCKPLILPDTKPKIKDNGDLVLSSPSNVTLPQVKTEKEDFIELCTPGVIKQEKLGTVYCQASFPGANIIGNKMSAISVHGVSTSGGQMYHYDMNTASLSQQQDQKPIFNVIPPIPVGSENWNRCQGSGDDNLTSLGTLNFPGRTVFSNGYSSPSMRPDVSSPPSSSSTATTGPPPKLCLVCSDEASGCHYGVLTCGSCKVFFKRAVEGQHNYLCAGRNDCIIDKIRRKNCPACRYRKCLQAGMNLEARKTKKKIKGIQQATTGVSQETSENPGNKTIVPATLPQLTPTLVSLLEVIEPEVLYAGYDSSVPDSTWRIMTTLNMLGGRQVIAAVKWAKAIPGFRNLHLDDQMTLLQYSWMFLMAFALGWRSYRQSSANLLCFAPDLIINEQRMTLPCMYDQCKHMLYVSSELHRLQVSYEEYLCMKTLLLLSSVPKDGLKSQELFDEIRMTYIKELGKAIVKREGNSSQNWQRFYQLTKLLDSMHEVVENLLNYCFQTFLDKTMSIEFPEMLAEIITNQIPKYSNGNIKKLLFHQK
# [5] = target: Glucocorticoid receptor (Homo sapiens) (UniProt P04150); assay: GR-EFC Redistribution (AID 451; calls by dose curve; further: potency means the concentration at half of the fitted maximal effect); conditions: CHO-K1 GR-EFC translocation, beta-gal luminescence, 2 h
# How it was run: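 CHO-K1 cells stably expressing nuclear-localized β-gal enzyme acceptor and GR fused C-terminally to the enzyme donor fragment; ligand-driven nuclear translocation restores β-gal by complementation. Compounds titrated up to 46 uM final, 2 h at 37 °C; luminescence read.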
# [6] = target: Mitogen-activated protein kinase 10 (Mus musculus) (UniProt Q61831); assay: JNK3 AlphaScreen Assay (AID 530; active means well fitted curve in either direction with a large enough effect, not every such curve was filed as active;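 further: kinase came from lysate of stimulated human HepG2 cells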; further: potency means the concentration at half of the fitted maximal effect;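 on activity change, negative = inhibition: signal reports phosphorylation of biotinylated GST-cJun 1-79 at Ser73 with 10 µM ATP; on the % scale 0 is the no-effect control and ±100 the full control effect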)
# How it was run: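 Inhibitors reduce antibody binding to phosphorylated biotin-cJun, lowering AlphaScreen luminescence. Lysates from HepG2 cells pre-activated by IL-1beta plus TNF-alpha supplied JNK3; compounds were titrated.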
# [7] = target: Cytochrome P450 2C9 (Homo sapiens) (UniProt P11712); assay: qHTS Assay for Inhibitors and Substrates of Cytochrome P450 2C9 (AID 883); further: on the % scale 0 is the no-effect control and ±100 the full control effect; nearly all actives have a fitted effect of over 60% in size
# Sequence of Cytochrome P450 2C9 (Homo sapiens) (P11712 whole entry, looked up): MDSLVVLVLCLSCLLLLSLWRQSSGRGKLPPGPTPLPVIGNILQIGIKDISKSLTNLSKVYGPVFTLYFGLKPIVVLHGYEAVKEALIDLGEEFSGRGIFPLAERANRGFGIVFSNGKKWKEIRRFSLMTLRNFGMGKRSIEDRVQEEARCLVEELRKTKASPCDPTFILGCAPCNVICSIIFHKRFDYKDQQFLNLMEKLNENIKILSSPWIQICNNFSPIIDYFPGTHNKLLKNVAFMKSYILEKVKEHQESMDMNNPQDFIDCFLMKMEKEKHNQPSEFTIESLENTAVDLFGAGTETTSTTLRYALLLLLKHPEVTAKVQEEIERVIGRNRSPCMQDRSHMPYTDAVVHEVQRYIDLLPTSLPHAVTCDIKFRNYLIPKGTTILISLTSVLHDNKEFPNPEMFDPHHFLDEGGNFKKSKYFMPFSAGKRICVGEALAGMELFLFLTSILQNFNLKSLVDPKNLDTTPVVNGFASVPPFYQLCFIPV
# How it was run: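 Human CYP2C9 (10nM) hydroxylated Luciferin-H (100uM, at its KM) to luciferin in 25mM KPO4. Compound was preincubated 10 min at 37C, then NADPH regeneration started a 60 min reaction at 37C. Luminescence was read after detection reagent, normalized to 57uM sulphaphenazole.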
# [8] = target: Cytochrome P450 3A4 (Homo sapiens) (UniProt P08684); assay: qHTS Assay for Activators of Cytochrome P450 3A4 (AID 885); further: nearly all actives have a fitted effect of over 65% in size
# Sequence of Cytochrome P450 3A4 (Homo sapiens) (P08684 whole entry, looked up): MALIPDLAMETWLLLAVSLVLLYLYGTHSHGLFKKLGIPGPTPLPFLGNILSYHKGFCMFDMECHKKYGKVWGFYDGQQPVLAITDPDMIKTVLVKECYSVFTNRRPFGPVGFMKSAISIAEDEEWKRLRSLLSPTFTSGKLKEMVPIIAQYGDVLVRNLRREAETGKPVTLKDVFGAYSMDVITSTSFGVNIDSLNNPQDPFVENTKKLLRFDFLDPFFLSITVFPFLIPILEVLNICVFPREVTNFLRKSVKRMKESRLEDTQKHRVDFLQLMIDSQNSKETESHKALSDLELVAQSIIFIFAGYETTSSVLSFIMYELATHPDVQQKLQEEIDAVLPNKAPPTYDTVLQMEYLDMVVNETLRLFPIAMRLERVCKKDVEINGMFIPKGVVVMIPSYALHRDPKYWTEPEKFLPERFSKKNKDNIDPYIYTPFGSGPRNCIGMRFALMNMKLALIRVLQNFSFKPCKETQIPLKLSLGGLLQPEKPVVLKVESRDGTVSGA
# How it was run: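 Steps: enzyme/substrate mix dispensed; compound added, 10 min RT; NADPH regeneration solution added, 60 min RT; luciferin detection buffer stops reaction; 20 min later luminescence measured.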
# [9] = target: Cytochrome P450 2D6 (Homo sapiens) (UniProt P10635); assay: qHTS Assay for Inhibitors and Substrates of Cytochrome P450 2D6 (AID 891); further: potency means the concentration at half of the fitted maximal effect; nearly all actives have a fitted effect of over 60% in size
# Sequence of Cytochrome P450 2D6 (Homo sapiens) (P10635 whole entry, looked up): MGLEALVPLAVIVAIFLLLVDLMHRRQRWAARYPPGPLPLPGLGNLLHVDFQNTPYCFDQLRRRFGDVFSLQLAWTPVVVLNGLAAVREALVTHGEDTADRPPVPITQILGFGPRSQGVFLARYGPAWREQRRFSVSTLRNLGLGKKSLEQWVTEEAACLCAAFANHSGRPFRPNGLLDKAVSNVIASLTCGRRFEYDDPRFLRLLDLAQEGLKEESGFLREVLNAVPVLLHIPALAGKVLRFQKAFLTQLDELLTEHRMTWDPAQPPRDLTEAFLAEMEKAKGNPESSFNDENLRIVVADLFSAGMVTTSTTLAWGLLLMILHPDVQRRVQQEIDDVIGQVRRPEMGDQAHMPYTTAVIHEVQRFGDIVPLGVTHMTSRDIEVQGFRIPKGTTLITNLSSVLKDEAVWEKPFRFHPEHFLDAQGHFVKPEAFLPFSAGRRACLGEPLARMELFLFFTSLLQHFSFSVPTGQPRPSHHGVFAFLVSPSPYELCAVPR
# How it was run: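 Human CYP2D6 (5 nM) with 30 uM Luciferin-ME EGE (at Km) in 100 mM KPO4, compound preincubated 10 min, then NADPH regeneration system for 60 min at room temperature. Luciferin read by luminescence; normalized to 1.43 uM quinidine.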
# [10] = target: Cytochrome P450 2C19 (Homo sapiens) (UniProt P33261); assay: qHTS Assay for Inhibitors and Substrates of Cytochrome P450 2C19 (AID 899); further: potency means the concentration at half of the fitted maximal effect; nearly all actives have a fitted effect of over 60% in size
# Sequence of Cytochrome P450 2C19 (Homo sapiens) (P33261 whole entry, looked up): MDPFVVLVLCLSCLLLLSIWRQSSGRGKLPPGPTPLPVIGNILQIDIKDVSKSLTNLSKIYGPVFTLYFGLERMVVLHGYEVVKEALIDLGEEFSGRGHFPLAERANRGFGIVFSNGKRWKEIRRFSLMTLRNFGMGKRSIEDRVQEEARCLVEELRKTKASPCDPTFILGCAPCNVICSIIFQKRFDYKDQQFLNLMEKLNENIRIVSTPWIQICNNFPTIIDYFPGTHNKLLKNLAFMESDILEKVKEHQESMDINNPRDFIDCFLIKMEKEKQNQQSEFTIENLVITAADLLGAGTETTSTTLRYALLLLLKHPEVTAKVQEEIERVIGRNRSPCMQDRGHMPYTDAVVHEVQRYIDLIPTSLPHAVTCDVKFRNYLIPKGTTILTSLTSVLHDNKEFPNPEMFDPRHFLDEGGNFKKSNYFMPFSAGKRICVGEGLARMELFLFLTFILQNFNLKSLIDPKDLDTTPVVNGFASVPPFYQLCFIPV
# How it was run: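 Human CYP2C19 (5nM) with Luciferin-H EGE at 10uM (its KM) in 50mM KPO4 was preincubated with compound for 10 min at 37C. NADPH regeneration started a 60 min 37C reaction. Luciferin was read by luminescence, normalized to 57uM ketoconazole.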
# [11] = qHTS Assay for Lipid Storage Modulators (AID 1519; calls by dose curve); conditions: Drosophila S3 cells, BODIPY lipid droplet/cell ratio, laser cytometry, cells loaded with oleic acid
# How it was run: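 Cells seeded at 5,000 per well were treated with compounds over a concentration series and loaded with oleic acid (400 uM, as added). Lipid droplet fluorescence (488 nm excitation, 500-530 nm channel) was read by laser-scanning cytometry and normalized to 20 uM Triacsin C.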
# [12] = target: DNA dC->dU-editing enzyme APOBEC-3G (Homo sapiens) (UniProt Q9HC16); assay: qHTS for inhibitors of Vif-A3G interactions: Validation (AID 588379); further: 0% is about no effect
# Sequence of DNA dC->dU-editing enzyme APOBEC-3G (Homo sapiens) (Q9HC16 whole entry, looked up): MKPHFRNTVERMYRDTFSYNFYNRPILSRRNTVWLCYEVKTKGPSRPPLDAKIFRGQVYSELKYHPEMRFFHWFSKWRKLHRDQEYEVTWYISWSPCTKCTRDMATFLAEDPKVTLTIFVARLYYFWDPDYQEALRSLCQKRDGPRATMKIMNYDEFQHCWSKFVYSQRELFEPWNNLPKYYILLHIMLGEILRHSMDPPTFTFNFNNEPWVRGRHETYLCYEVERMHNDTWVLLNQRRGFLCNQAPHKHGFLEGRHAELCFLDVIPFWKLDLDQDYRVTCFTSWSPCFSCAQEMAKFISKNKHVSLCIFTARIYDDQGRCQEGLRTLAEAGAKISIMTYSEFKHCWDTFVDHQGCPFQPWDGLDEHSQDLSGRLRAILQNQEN
# How it was run: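 HeLa cells stably expressing Vif and A3G-eYFP, 700 cells/well, incubated overnight at 37 deg C, then exposed to compound overnight at 37 deg C. Inhibition of Vif-mediated degradation read as increased yellow fluorescence (Ex 488/Em 500-530) by laser-scanning cytometry.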
# [13] = test system: Zika virus NS2B-NS3 protease; assay: Primary screen GU AMC qHTS for Zika virus inhibitors (AID 1347154);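 further: 0% = no-inhibitor control and -100% = no-enzyme control; nearly all actives have a fitted effect of over 70% in size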
# How it was run: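 Unlinked Zika NS2B hydrophilic domain/NS3 protease domain noncovalent complex (25 nM final) in 10 mM Tris-HCl pH 8.0, 0.01% Tween 20, with AMC peptide substrate. Fluorescence (ex 340, em 450 nm) change over 15 min, room temperature; percent inhibition fitted to 4-parameter Hill equation.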
# [14] = Primary qHTS for small molecule stabilizers of the endoplasmic reticulum resident proteome: Secreted ER Calcium Modulated Protein (SERCaMP) assay (AID 1508630); further: on the % scale 0 is the no-effect control and ±100 the full control effect
# How it was run: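 GLuc-SERCaMP-expressing SH-SY5Y cells, pretreated 16 h with compound, are challenged with thapsigargin to empty ER calcium stores; after 4 h, coelenterazine is added directly to the medium and luminescence is imaged.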
compound,measurement,setting,value
CO[C@@]12C[C@@H](COC(=O)c3cncc(Br)c3)CN(C)[C@H]1Cc1cn(C)c3cccc2c13,"activity change, negative = inhibition",[1],-12% (inactive)
same,Potency,[2],5.01 µM (active) and 15.8 µM (active) and 39.8 µM (active)
same,"activity, negative = inhibition",[3],-10.5% (inactive)
same,Potency,[4],> 20.6 µM (inactive) and > 46 µM (inactive)
same,Potency,[5],> 20.6 µM (inactive) and > 46 µM (inactive)
same,Potency,[6],inactive and 3.16 µM (active)
same,Potency,[7],inactive
same,Potency,[8],inactive
same,Potency,[9],39.8 nM (active) and 2.5 nM (active) and 20 nM (active)
same,Potency,[10],6.31 µM (active)
same,"activity change, negative = inhibition",[11]; at 25.7 µM (top of the series),-0.393% (inactive)
same,max response,[11]; measured here: cell count channel max response,-7.54%
same,max response,[11]; measured here: lipid channel max response,-4.61%
same,Potency,[12],inactive
same,Potency,[13],inactive
same,Potency,[14],inactive
